Consider 31 compounds from PubChem BioAssay (Tox21).

Records with an inconclusive call do not appear. Unmarked numbers belong to inactive results. The source made the active and inactive calls. Unless noted, the call rests on the fitted dose curve; in most records, active means well fitted curve in the direction sought with a large enough effect in the repeat runs; inconclusive means weak or mixed curves; inactive means no such curve, though single readings can be large; an effect the other way counts as inactive or inconclusive.

Experiment [1] in a line: qHTS assay to identify small molecule antagonists of the estrogen related receptor (ERR) signaling pathway from Tox21 library - cell viability counter screen (AID 1224834). Further: nearly all actives have a fitted effect of over 30% in size. Summed up:
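In this quantitative HTS format, ERR cells receive compounds in DMSO and are incubated for 17.5 h at 37 C. Live-cell protease activity is then detected with CellTiter-Fluor.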

Experiment [2] deals with Luciferin 4-monooxygenase (Photinus pyralis) (UniProt P08659). Kind of experiment: qHTS assay to identify small molecule inhibitors of firefly luciferase (AID 1224835). Further: series mostly up to about 120 µM; nearly all actives have a fitted effect of over 25% in size. The essentials: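 Inhibition of purified Photinus luciferase is measured by luminescence. Substrate levels (D-luciferin, ATP) sit at their KM values. Each compound is tested in a concentration series.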
Chain of Luciferin 4-monooxygenase (Photinus pyralis) (P08659 whole entry, looked up): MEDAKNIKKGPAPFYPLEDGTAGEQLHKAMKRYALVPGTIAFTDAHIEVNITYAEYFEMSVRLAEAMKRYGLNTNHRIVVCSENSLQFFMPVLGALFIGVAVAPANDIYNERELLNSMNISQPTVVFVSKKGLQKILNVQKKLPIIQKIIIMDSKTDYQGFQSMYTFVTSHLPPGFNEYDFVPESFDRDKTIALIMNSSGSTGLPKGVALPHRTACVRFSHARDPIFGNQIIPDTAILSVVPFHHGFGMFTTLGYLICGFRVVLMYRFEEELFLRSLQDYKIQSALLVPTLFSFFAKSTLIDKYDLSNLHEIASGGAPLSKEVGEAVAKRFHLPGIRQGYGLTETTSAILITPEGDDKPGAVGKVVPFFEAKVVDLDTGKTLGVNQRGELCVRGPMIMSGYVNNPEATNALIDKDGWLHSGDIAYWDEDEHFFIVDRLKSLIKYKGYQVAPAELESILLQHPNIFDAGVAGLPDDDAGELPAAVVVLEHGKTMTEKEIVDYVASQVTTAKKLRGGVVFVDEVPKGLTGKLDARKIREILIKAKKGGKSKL
Experiment [3] in a line: qHTS assay to identify small molecule agonists of the constitutive androstane receptor (CAR) signaling pathway - cell viability counter screen (AID 1224836). Further: series mostly up to about 92 µM; nearly all actives have a fitted effect of over 45% in size. Summed up: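 Cells were seeded and incubated 4 hrs. Compounds were added across 15 concentrations together with PK11195 at 0.75 uM final. Plates were incubated 23 hrs at 37 C. CellTiter-Fluor was added and fluorescence measured.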

The nature of experiment [4]: qHTS assay to identify small molecule antagonists of the constitutive androstane receptor (CAR) signaling pathway - cell viability counter screen (AID 1224837). Further: series mostly up to about 92 µM; nearly all actives have a fitted effect of over 45% in size. The essentials:
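In quantitative HTS format, compounds at 15 concentrations were applied to HepG2 cells double-transfected with hCAR and CYP2B6-2.2kb under 50 nM CITCO stimulation; live-cell protease activity was read after 23 hr via CellTiter-Fluor.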

Experiment [5] is described as follows: qHTS assay to identify small molecule antagonists of the estrogen related receptor signaling pathway with the pleiotropic PPARgamma coactivator (PGC) from Tox21 10K library - cell viability counter screen (AID 1224840; active means well fitted cell-killing curve with a large enough effect in the repeat runs, not every such curve was filed as active; further: nearly all actives have a fitted effect of over 40% in size). Summed up:
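Viability counter screen, PGC/ERR cells: 17.5 h compound exposure at 37 C, CellTiter-Fluor fluorescence endpoint.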

Experiment [6] addresses Nuclear receptor subfamily 1 group I member 3 (Homo sapiens) (UniProt Q14994). As to the kind of experiment: qHTS assay to identify small molecule agonists of the constitutive androstane receptor (CAR) signaling pathway (AID 1224839). Further: nearly all actives have a fitted effect of over 15% in size. Further: potency means the concentration at half of the fitted maximal effect.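 On activation: HepG2 cells stably carrying human CAR and a CYP2B6 luciferase reporter; series mostly up to about 92 µM.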 The essentials: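 Cells were plated and incubated 4 hrs, then dosed with compounds at 15 concentrations. PK11195 was added to 0.75 uM final. After 24 hrs at 37 C, luciferase luminescence was measured.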

Experiment [7] in a line: qHTS assay to identify small molecule antagonists of the estrogen related receptor signaling pathway with the pleiotropic PPARgamma coactivator (PGC) from Tox21 10K library (AID 1224841; call rule not given here; further: series mostly up to about 92 µM; actives are mostly falling curves and most rising ones were filed inactive; nearly all actives have a fitted effect of over 50% in size). Summed up: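 In the PGC/ERR line, DMSO solutions of test chemicals are pin-delivered to 2,000 cells/well six hours after dispensing. Following eighteen hours' incubation, One-Glo reagent is added and luminescence recorded.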

Experiment [8] can be described thus: qHTS assay to identify small molecule agonists of the estrogen related receptor signaling pathway with the pleiotropic PPARgamma coactivator (PGC) from Tox21 10K library (AID 1224842). Further: nearly all actives have a fitted effect of over 15% in size. Summed up: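 Luminescence from One-Glo (30 min, room temperature) measured after PGC/ERR cells had 18 h at 37 C with pinned compound (23 nL in DMSO). Cells had been seeded at 2,000 per well and pre-incubated 6 h.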

Experiment [9] concerns the target Nuclear receptor subfamily 1 group I member 3 (Homo sapiens) (UniProt Q14994). Kind of experiment: qHTS assay to identify small molecule antagonists of the constitutive androstane receptor (CAR) signaling pathway (AID 1224838). Further: nearly all actives have a fitted effect of over 40% in size. The essentials: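 CITCO-stimulated (50 nM final) HepG2 cells stably transfected with hCAR and CYP2B6-2.2kb luciferase were exposed to compounds at 15 concentrations for 24 h at 37 C/5% CO2. A luciferase reagent was added and luminescence recorded after 30 min.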
On the % scale 0 is the no-effect control and ±100 the full control effect.

Chain of Nuclear receptor subfamily 1 group I member 3 (Homo sapiens) (Q14994 whole entry, looked up): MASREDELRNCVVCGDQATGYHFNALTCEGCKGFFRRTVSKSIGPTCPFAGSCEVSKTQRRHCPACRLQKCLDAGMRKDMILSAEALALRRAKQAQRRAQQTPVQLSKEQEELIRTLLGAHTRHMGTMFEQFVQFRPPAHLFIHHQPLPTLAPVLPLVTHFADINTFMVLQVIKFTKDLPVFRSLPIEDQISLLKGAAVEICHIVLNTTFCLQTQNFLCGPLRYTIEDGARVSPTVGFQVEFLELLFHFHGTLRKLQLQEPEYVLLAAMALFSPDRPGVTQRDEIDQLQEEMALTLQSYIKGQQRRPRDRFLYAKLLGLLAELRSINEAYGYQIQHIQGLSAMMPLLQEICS

As to `CCCC/C=C/C=C\C=O`, the Potency result in experiment [1], in [2], in [3] and in experiment [4] was “inactive” each time. The outcome in experiment [5] was inactive.

Turning to `CC(C)(C)c1cc(CCC(=O)NN)cc(C(C)(C)C)c1O`, the Potency entry in [1], in [2], in experiment [3], in [4] and in [7] was “inactive” in each case. Further, in experiment [6], the Potency is 30.6 µM (active). Moreover, the outcome in experiment [5] and in [8] was inactive.

With `CCC(CC)CO`, the Potency entry in experiment [1], in experiment [2], in [3], in [4] and in experiment [6] was “inactive” each time. Moreover, the outcome in [5] was inactive.

With `CNC(=O)[C@H]1O[C@@H](n2cnc3c(NCc4cc(Cl)ccc4OCc4cc(C)no4)ncnc32)[C@H](O)[C@@H]1N`, the Potency entry in experiment [1], in experiment [2], in [3], in experiment [4], in experiment [6] and in experiment [7] was “inactive” throughout. Also, the call in experiment [5] and in [8] was inactive.

Regarding `N#Cc1ccc(C(=O)O)cc1`, the Potency entry in experiment [1], in experiment [2], in [3], in experiment [4], in [6] and in experiment [7] was “inactive” throughout. Moreover, the compound was classed as inactive in experiment [5] and in experiment [8].

`O=C(CS(=O)Cc1ccco1)NC/C=C\COc1cc(CN2CCCCC2)ccn1` (centres undefined): the Potency entry in [1], in [2], in [3], in experiment [4], in experiment [6] and in experiment [7] was “inactive” throughout. The call in experiment [5] and in experiment [8] was inactive.

As for `O=C(O)Cc1ccc(Cl)cc1Cl`, the Potency result in experiment [1], in experiment [2], in [3] and in experiment [4] was “inactive” in each case. In experiment [5], the outcome was inactive.

Consider `CCOc1cc(NC(C)=O)ccc1C(=O)OC`, for which the Potency entry in experiment [1], in experiment [2], in experiment [3], in [4], in [6] and in [7] was “inactive” each time. Moreover, the outcome in experiment [5] and in experiment [8] was inactive.

On to `CC(C)CCCCOC(=O)c1ccccc1C(=O)OCCCCC(C)C`, for which the Potency result in experiment [1], in experiment [2], in experiment [3], in experiment [4], in [6] and in experiment [7] was “inactive” in each case. Further, the compound was classed as inactive in experiment [5] and in experiment [8].

With `COP(=O)(OC)OC(c1ccc(Cl)cc1)P(=O)(OC)OC` (centres undefined), the Potency entry in experiment [1], in experiment [2], in experiment [3], in experiment [4], in experiment [6] and in experiment [7] was “inactive” in each case. Besides, the call in experiment [5] and in experiment [8] was inactive.

As for `C=C(C)C(=O)OCCNC(C)(C)C`, the Potency entry in [1], in experiment [2], in [3], in [4] and in [7] was “inactive” throughout. The result in [9] and in experiment [8] was inactive.

Consider `C=CC(OCC)OCC`, for which the Potency result in [1], in experiment [2], in [3], in [4] and in experiment [6] was “inactive” in each case. Further, the outcome in [5] was inactive.

On to `COc1cc2c(cc1OC)C(=O)CC2`, for which the Potency result in experiment [1], in [2], in experiment [3], in experiment [4] and in experiment [6] was “inactive” in each case. In addition, the outcome in experiment [5] was inactive.

With `CCCCCCCC/C=C\CCCCCCCC(=O)OCCCC`, the viability change, negative = cytotoxic in experiment [1] is -0.0583% [at 19 µM]; in experiment [3], -5.62% [at 19 µM]. Besides, the activity change, negative = inhibition in experiment [2] was -1.11% [at 23.6 µM]. For the same compound, the activity change, negative = cytotoxicity in experiment [4] is 3.28% [at 19 µM]. Besides, in [9], the activity, negative = inhibition is 20.6% [at 19 µM]. In addition, in experiment [8], the activation was -2.76% [at 19 µM].

For the compound `CCCOC(OCCC)OCCC`, the Potency result in experiment [1], in [2], in experiment [3], in [4], in experiment [6] and in experiment [7] was “inactive” in each case. Besides, the compound was classed as inactive in experiment [8].

Consider `CCN(C)C(=O)Oc1cccc([C@H](C)N(C)C)c1`, for which the Potency entry in experiment [1], in experiment [2], in experiment [3], in experiment [4] and in [6] was “inactive” each time. The compound was called inactive in experiment [5].

In the case of `CC(=O)NCc1c(I)c(NC(C)=O)c(I)c(C(=O)O)c1I`, the Potency entry in [1], in experiment [2], in experiment [3], in [4] and in experiment [7] was “inactive” each time. The result in experiment [9], in experiment [5] and in [8] was inactive.

For `Cc1cccc2nccnc12`, the Potency entry in [1], in experiment [2], in experiment [3] and in [4] was “inactive” throughout. Further, in experiment [5], the result was inactive.

On to `CCOC(=O)[C@H](CCc1ccccc1)N[C@@H](C)C(=O)N1C(=O)N(C)C[C@H]1C(=O)O`, for which the Potency result in experiment [1], in experiment [2], in experiment [3], in experiment [4] and in experiment [6] was “inactive” throughout. Also, the call in [5] was inactive.

On to `O=C1O[C@@H]2[C@@H](O)[C@H](O)O[C@@H]2[C@H]1O`, for which the Potency entry in [1], in experiment [2], in [3], in [4], in [6] and in [7] was “inactive” each time. Also, the result in experiment [8] was inactive.

On to `CCC(C=O)CC`, for which the Potency entry in experiment [1], in experiment [2], in [3], in [4], in [6] and in experiment [7] was “inactive” each time. Moreover, in [5], the outcome was inactive.

Consider `CC(C)=O`, for which the Potency result in [1], in experiment [2], in [3], in experiment [4] and in experiment [6] was “inactive” in each case.

In the case of `CN(CCOc1ccc(NS(C)(=O)=O)cc1)CCc1ccc(NS(C)(=O)=O)cc1`, the Potency entry in experiment [1], in experiment [2], in [3] and in experiment [4] was “inactive” in each case. In addition, the compound was classed as inactive in experiment [5].

As for `CC(C)(C)c1n[nH]c(=S)n(N)c1=O`, the Potency result in experiment [1], in experiment [2], in experiment [3], in experiment [4], in experiment [6] and in experiment [7] was “inactive” throughout. In addition, the compound was classed as inactive in [5] and in [8].

`O=S(O)(O)=S`: the viability change, negative = cytotoxic in experiment [1] was 0.32% [at 8.39 µM]; in experiment [3], 1.44% [at 8.39 µM]. In addition, the activity change, negative = inhibition in experiment [2] was 1.12% [at 10.5 µM]. For the same compound, the activity change, negative = cytotoxicity in [4] is 0.559% [at 8.39 µM]. Also, the activity, negative = inhibition in experiment [9] was -2.22% [at 8.39 µM]. Also, the activation in [8] is -0.09% [at 8.39 µM].

For the compound `CC/C=C\CC1=C(C)CCC1=O`, the Potency result in [1], in experiment [2], in experiment [3], in experiment [4], in experiment [6] and in experiment [7] was “inactive” in each case. In addition, the result in experiment [8] was inactive.

On to `CC[C@H](C)C(=O)O[C@H]1C[C@H](O)C=C2C=C[C@H](C)[C@H](CC[C@@H](O)C[C@@H](O)CC(=O)O)[C@H]21`, for which the Potency result in experiment [1], in [2], in experiment [3] and in [4] was “inactive” in each case. The compound was called inactive in [5].

`NS(=O)(=O)c1cc2c(cc1Cl)CN(C1CCCCC1)C2=O`: the Potency result in experiment [1], in [2], in experiment [3], in experiment [4] and in experiment [6] was “inactive” throughout. The outcome in [5] was inactive.

In the case of `O=C1c2ccccc2C(=O)N1CCl`, the Potency result in experiment [1], in experiment [2], in [3], in experiment [4], in experiment [6] and in experiment [7] was “inactive” each time. In addition, the compound was classed as inactive in [8].

For `CCOCCOCCOCC`, the Potency result in experiment [1], in experiment [2], in [3] and in experiment [4] was “inactive” each time. For the same compound, the compound was called inactive in experiment [5].

`COC(=O)C1CC(=O)C(C(=O)OC)CC1=O` (centres undefined): the viability change, negative = cytotoxic in experiment [1] is 2.89% [at 8.39 µM]; in experiment [3], 10.3% [at 8.39 µM]; in experiment [5], 11% [at 8.39 µM]. Also, the activity change, negative = inhibition in experiment [2] is 0.09% [at 10.5 µM]. Also, in experiment [4], the activity change, negative = cytotoxicity was 2.02% [at 8.39 µM]. Moreover, in [7], the activity, negative = inhibition was 1.96% [at 8.39 µM]. In addition, in experiment [8], the activation was 0.14% [at 8.39 µM].
